This passage reports composite z-score and z-score results from PubChem BioAssay.

Test [1] has as its system PRMT1 (protein arginine N-methyltransferase 1). The experiment in a line: PRMT1 binders on small-molecule microarrays, primary screen, biochemical, small-molecule microarray, 635 nm fluorescence (AID 1088).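 Note: binding of Prmt1 protein to compounds spotted on small-molecule microarray slides.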 The following applies: small-molecule microarray binding, higher = more signal.
Test [2] in a line: yeast growth modulation, basal conditions, primary screen, YJM789 clinical isolate, OD600, 24 h (AID 1089).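 Note: growth of clinical yeast isolate S. cerevisiae YJM 789 seeded 1000 cells per well; test concentration not given here.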 The following applies: S. cerevisiae YJM789 growth, higher = more signal, called active from +8 up or from −8 down.
The nature of test [3]: fission yeast growth modulation, primary screen, strain 972, OD600, 24 h, no modulator (AID 1090).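 Note: basal condition with compound alone and no growth modifier present; test concentration not given here.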 The following applies: S. pombe 972 growth, higher = more signal, called active from +8 up or from −8 down.
Test [4] is described as follows: S. cerevisiae growth modulation with rapamycin, primary screen, strain BY4716, OD600, 96 h (AID 1091). Note: test concentration not given here. The following applies: higher = more signal, called active from +8 up or from −8 down.
Test [5] has as its target Torsin-1A-interacting protein 2 (Homo sapiens) (UniProt Q8NFQ8). Description: LULL1 binders on small-molecule microarray, primary screen, cell lysate, human LULL1 lysate, 635/667 nm fluorescence (AID 1092).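 Note: probe is lysate of COS7 cells overexpressing human LULL1; score merges per-feature 667 nm fluorescence with signal-to-noise.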 The following applies: hLULL1 lysate binding, 635 nm fluorescence, higher = more signal.
The nature of test [6]: E. coli growth modulation, two-sided OD650, primary screen, E. coli filamentation project, strain DRC41, 24 h (AID 1093).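 Note: MC1000 strain lacking acrAB efflux and sulA so SOS filamentation is blocked; test concentration not given here.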 The following applies: OD650, 24 h, higher = more signal, called active from +8 up or from −8 down.
Test [7] in a line: small-molecule microarray binders of probe aLefty2, primary screen, biochemical, biotinylated probe, 635/667 nm fluorescence (AID 1094).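 Note: score merges spot fluorescence near 667 nm with spot signal-to-noise ratio.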 The following applies: higher = more signal.
Test [8] concerns Noggin (protein binding on small-molecule microarray). The experiment in a line: Noggin binders on small-molecule microarray, primary screen, biochemical, 635/667 nm fluorescence (AID 1095).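 Note: score merges 667 nm feature fluorescence with signal to noise over triplicate slides.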 The following applies: 635 nm fluorescence, higher = more signal.
Test [9] deals with Neurogenic locus notch homolog protein 3 (Homo sapiens) (UniProt Q9UM47). The experiment in a line: NOTCH3 binders on small-molecule microarray, primary screen, biochemical, 635/667 nm fluorescence (AID 1096). The following applies: NOTCH3 binding, 635 nm fluorescence, higher = more signal.
Sequence of Neurogenic locus notch homolog protein 3 (Homo sapiens) (Q9UM47 whole entry, looked up): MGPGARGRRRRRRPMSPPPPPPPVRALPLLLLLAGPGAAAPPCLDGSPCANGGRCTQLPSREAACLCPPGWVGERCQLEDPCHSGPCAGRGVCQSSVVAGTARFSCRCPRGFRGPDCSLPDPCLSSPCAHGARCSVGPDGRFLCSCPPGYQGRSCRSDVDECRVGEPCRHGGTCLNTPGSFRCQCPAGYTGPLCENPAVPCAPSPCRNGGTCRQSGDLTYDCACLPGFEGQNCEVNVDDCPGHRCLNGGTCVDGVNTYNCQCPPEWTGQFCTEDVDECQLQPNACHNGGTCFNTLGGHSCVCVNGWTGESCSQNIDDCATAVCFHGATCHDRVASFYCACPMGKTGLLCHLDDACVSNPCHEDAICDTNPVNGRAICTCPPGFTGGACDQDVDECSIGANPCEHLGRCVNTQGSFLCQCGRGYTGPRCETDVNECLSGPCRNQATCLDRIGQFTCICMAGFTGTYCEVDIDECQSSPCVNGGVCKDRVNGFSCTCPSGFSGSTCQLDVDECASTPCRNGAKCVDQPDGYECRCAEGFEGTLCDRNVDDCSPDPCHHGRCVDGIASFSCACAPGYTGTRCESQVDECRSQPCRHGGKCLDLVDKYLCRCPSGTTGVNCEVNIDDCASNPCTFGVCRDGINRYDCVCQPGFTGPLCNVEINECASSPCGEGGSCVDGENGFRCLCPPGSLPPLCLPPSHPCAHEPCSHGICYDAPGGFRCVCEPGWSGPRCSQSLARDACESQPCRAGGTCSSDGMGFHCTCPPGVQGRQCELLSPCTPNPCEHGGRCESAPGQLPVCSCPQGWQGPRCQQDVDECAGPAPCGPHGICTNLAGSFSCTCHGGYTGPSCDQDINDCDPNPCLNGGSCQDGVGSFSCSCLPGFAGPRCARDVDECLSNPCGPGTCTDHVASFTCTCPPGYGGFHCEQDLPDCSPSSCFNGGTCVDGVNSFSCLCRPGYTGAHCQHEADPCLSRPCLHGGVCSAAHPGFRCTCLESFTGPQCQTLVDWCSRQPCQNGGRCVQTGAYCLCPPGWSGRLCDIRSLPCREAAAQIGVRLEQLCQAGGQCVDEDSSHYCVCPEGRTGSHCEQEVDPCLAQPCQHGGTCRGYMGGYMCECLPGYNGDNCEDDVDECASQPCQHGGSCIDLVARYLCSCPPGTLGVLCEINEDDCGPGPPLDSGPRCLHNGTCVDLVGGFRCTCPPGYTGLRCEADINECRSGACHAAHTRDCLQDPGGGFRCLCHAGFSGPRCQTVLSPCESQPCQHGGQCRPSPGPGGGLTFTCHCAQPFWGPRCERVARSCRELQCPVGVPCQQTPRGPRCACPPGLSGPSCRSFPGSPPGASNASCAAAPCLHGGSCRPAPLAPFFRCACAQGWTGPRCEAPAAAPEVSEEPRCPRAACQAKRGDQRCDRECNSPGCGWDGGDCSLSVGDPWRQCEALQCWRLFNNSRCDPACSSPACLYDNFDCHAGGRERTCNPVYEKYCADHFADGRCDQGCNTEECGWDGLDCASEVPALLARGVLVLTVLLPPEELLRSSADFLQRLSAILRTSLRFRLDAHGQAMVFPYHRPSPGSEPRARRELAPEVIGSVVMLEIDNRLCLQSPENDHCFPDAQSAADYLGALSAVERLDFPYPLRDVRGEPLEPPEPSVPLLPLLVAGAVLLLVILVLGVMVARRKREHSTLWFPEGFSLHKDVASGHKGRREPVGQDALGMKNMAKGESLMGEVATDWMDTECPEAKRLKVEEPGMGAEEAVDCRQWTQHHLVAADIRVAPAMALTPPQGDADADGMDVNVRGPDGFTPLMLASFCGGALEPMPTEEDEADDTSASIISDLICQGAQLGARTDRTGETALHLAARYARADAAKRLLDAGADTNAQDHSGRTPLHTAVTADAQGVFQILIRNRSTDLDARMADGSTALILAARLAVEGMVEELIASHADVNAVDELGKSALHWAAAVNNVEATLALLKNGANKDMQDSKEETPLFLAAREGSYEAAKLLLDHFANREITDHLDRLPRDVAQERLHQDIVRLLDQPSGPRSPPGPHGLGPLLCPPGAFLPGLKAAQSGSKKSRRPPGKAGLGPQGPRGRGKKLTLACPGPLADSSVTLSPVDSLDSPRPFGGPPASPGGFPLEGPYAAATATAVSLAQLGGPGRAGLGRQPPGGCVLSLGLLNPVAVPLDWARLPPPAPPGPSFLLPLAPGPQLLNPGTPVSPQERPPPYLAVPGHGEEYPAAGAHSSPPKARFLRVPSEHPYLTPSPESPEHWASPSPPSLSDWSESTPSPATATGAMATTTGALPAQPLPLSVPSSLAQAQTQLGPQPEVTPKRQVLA
The nature of test [10]: small-molecule microarray binders of probe aEGFR, primary screen, biochemical, biotinylated probe, 635/667 nm fluorescence (AID 1097).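 Note: probe is a biotinylated anti-EGFR antibody binding compounds printed on slides; score combines fluorescence near 667 nm and signal to noise of each spot.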 The following applies: higher = more signal.

The source made the active and inactive calls.

Sequence of Torsin-1A-interacting protein 2 (Homo sapiens) (Q8NFQ8 whole entry, looked up): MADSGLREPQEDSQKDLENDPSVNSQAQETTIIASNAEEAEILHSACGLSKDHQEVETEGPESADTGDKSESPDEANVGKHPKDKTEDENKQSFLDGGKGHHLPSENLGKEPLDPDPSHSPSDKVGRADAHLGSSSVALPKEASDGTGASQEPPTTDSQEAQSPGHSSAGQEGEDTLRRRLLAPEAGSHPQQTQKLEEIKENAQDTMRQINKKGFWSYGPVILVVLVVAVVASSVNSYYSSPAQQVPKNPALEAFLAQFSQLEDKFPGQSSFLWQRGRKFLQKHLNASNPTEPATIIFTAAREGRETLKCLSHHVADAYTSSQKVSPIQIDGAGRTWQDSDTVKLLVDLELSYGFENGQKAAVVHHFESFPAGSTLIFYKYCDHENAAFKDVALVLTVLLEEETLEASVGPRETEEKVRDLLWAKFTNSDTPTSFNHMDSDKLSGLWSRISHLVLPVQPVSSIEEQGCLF

As to `O=C1C2C=CC(C(O)c3cccc(O)c3)N(Nc3ccc([N+](=O)[O-])cc3)C2C(=O)N1c1ccccc1` (stereo not given), the composite z-score was 0.622 in [1]; 1.87 in test [5]; -0.021 in test [7]; 0.196 in [8]; 0.715 in test [9]; -0.0041 in test [10]. Moreover, the z-score in [2] is 0.706 (inactive); in test [3] it was 0.667 (inactive); in test [4], 1.3 (inactive); in [6] it was 0.404 (inactive).
Consider `COCCCNC(=O)[C@@]1(Sc2ccc(C)cc2)CC(=O)N(C2Cc3ccccc3C2)[C@@H]1c1ccc(CO)cc1`, for which the composite z-score in [1] was 0.585; in test [5], 3.11; in test [7] it was -0.236; in [8] it was -1.72; in [9], -0.314; in test [10], -0.254. Also, the z-score in [2] is 0.0853 (inactive); in test [3], -1 (inactive); in test [4] it was -0.798 (inactive); in test [6], -1.27 (inactive).
`CS(=O)(=O)CCOC(=O)C1=CC(c2ccc(CO)cc2)=CC(C2CC2)N(Cc2sc3ccccc3c2Cl)C=C1C(=O)OCCS(C)(=O)=O` (stereo not given): the composite z-score is 1.46 in [1]; 1.67 in test [5]; 0.106 in test [7]; 0.471 in test [8]; 0.946 in [9]; -0.0188 in [10]. Further, the z-score in [2] is -0.348 (inactive); in test [3] it was -3.82 (inactive); in test [4], -1.23 (inactive); in test [6] it was -3.01 (inactive).
For `CC(C)(C)OC(=O)COc1cccc(C(=O)CCN2CCOCC2)c1`, the composite z-score in test [1] is 1.34; in test [5] it was 0.557; in test [7], -0.126; in test [8], -0.0786; in [9], -0.529; in test [10] it was -0.0815. The z-score in test [2] was -0.728 (inactive); in test [3], -19.8 (active); in test [4] it was -2.13 (inactive); in test [6] it was 0.328 (inactive).
Consider `C=CCC(OC(C)=O)[C@@H]1[C@@H](N(Cc2cccc3ccccc23)C(=O)Cc2ccc(F)cc2)c2cc(OCCCO)ccc2N1C(=O)c1ccc2ccccc2c1` (stereo not given in full), for which the composite z-score was -0.209 in [1]; 0.226 in test [5]; 0.0261 in test [7]; 0.154 in [8]; 0.268 in [9]; -0.0967 in test [10]. The z-score was -0.19 (inactive) in test [2], 1.43 (inactive) in test [3], -0.235 (inactive) in test [4] and 0.693 (inactive) in [6].
As to `COC(=O)[C@@]1(Cc2ccccc2)[C@H]2c3cc(C(=O)N4CCCC4)n(CCc4ccccn4)c3C[C@H]2CN1C(=O)c1ccccc1`, the composite z-score in test [1] stood at 0.123; in test [5] it was 3.93; in test [7], 0.754; in test [8], 0.678; in [9] it was 0.915; in [10], 0.338. Further, the z-score in [2] was -0.789 (inactive); in [3], 0.741 (inactive); in [4] it was 0.0746 (inactive); in test [6] it was 0.026 (inactive).
In the case of `C=CCNC(=O)[C@@H]1[C@H]2C(=O)O[C@H](c3ccccc3)[C@H](c3ccccc3)N2[C@H](c2ccc(OCCO)cc2)[C@@]12C(=O)N(C(=O)OCCOC)c1ccc(C#Cc3ccc(OC)cc3)cc12`, the composite z-score in test [1] was 1.49; in test [5], 3.13; in test [7], 0.0645; in test [8] it was 1.23; in test [9] it was 1.05; in test [10] it was -0.0974. Besides, the z-score in test [2] was 1.59 (inactive); in test [3] it was 1.77 (inactive); in [4], 6.26 (inactive); in test [6] it was 0.361 (inactive).
As for `COc1cc(NN2C(C(O)c3cc(OC)c(OC)c(OC)c3)C=CC3C(=O)N(C)C(=O)C32)cc(OC)c1OC` (stereo not given), the composite z-score in test [1] was 0.986; in test [5], 3.37; in test [7], 0.16; in [8], -0.112; in test [9], 1.06; in test [10], 0.08. The z-score in [2] was -0.871 (inactive); in [3], -0.724 (inactive); in test [4], -0.0522 (inactive); in [6], -0.678 (inactive).
Consider `C=C(/C(=C/C[C@H](OC(C)=O)c1ccc(CO)o1)c1cnc2ccccc2c1)C(C)C`, for which the composite z-score was 1.54 in test [1]; 2.64 in [5]; -0.044 in test [7]; 1.6 in test [8]; 1.02 in test [9]; -0.0172 in test [10]. In addition, the z-score is -0.816 (inactive) in test [2], -1.13 (inactive) in test [3], 0.171 (inactive) in [4] and 0.243 (inactive) in test [6].
Consider `[N-]=[N+]=NCc1ccccc1[C@@H]1OC(c2ccc(OCCCO)cc2)=N[C@]1(CCS(=O)(=O)c1ccccc1)C(=O)O`, for which the composite z-score in test [1] was 0.627; in test [5], 3.31; in test [7] it was 0.17; in [8], -0.823; in [9], 0.123; in test [10] it was -0.0535. Besides, the z-score in [2] is 0.302 (inactive); in test [3], 0.76 (inactive); in test [4], 0.248 (inactive); in [6], 0.177 (inactive).
Take `COCCOC(=O)N1C(=O)[C@@]2(c3cc(C#CCC(C(=O)OC)C(=O)OC)ccc31)[C@H](c1ccc(OCCO)cc1)N1[C@H](c3ccccc3)[C@H](c3ccccc3)OC(=O)[C@H]1[C@@H]2C(=O)N1CCc2cc(OC)c(OC)cc2C1`: the composite z-score in test [1] came to 1.55; in [5] it was 2.81; in test [7] it was 0.0146; in test [8], 1.72; in [9], 1.06; in test [10] it was 0.091. Besides, the z-score in test [2] is 2.13 (inactive); in test [3], 2 (inactive); in test [4] it was 5.2 (inactive); in test [6], 0.713 (inactive).
In the case of `C=C[C@H]1C(C(=O)OCC)=CC[C@@H](c2ccccc2)N1S(=O)(=O)c1ccc(C)cc1`, the composite z-score in [1] is 0.895; in test [5] it was 2.94; in test [7], 0.174; in [8], 0.705; in test [9], 1.13; in test [10], -0.0531. In addition, the z-score in test [2] is 0.293 (inactive); in test [3] it was 1.12 (inactive); in test [4], 1.86 (inactive); in test [6], -0.558 (inactive).
In the case of `Cc1ccc(N2C(=O)c3ccccc3[C@@H](C(=O)NCCCN(C)C)[C@@H]2c2ccc(CO)cc2)nc1`, the composite z-score in test [1] is 0.0027; in test [5], -0.732; in test [7], 0.186; in test [8], -0.572; in [9], -0.916; in [10], 0.576. Besides, the z-score is -0.292 (inactive) in test [2], -0.636 (inactive) in test [3], -0.81 (inactive) in test [4] and 0.213 (inactive) in [6].
For `Cc1ccccc1C(O)C1C=CC2C(=O)NC(=O)C2N1Nc1ccccn1` (stereo not given), the composite z-score in test [1] was 0.049; in [5], 1.6; in test [7] it was 0.0361; in [8] it was 0.232; in test [9], -0.308; in [10], 0.092. Also, the z-score was 0.833 (inactive) in [2], 0.459 (inactive) in test [3], 0.0715 (inactive) in [4] and -0.957 (inactive) in test [6].
Consider `Cc1ccc(S[C@]2(C(=O)NC(C)C)CC(=O)N(Cc3cc(C(F)(F)F)cc(C(F)(F)F)c3)[C@@H]2c2ccc(CO)cc2)cc1`, for which the composite z-score in test [1] was -0.44; in test [5], 0.47; in test [7], -0.117; in test [8] it was -1.27; in [9] it was -1.27; in [10] it was -0.302. Besides, the z-score in [2] was -0.637 (inactive); in test [3], -1.03 (inactive); in [4] it was -0.864 (inactive); in test [6], -0.0937 (inactive).
